Experimental data reported in PubChem BioAssay AID1851 (National Center for Advancing Translational Sciences (NCATS), 2009).
Screen size: about 16,000 compounds; about 5,700 (36%) were called active. Not shown: some 24% with an inconclusive outcome. The list shows a part of the results. Values without a mark were called inactive. Calls follow the shape of the dose curve; as a rule, active = well fitted curve in the direction sought with a large enough effect; inconclusive = small, poorly fitted or top-dose-only effect, or effect the other way; inactive = no such curve, though single readings can be large or run the other way.

biological target: Cytochrome P450 1A2 (Homo sapiens) (UniProt P05177); test: Cytochrome panel assay with activity outcomes; conditions: recombinant CYP, pro-luciferin dealkylation, luminescence, p450-cyp1a2; series mostly up to 57.1 µM; activity, negative = inhibition: at the top concentration
Sequence (P05177 whole entry, looked up): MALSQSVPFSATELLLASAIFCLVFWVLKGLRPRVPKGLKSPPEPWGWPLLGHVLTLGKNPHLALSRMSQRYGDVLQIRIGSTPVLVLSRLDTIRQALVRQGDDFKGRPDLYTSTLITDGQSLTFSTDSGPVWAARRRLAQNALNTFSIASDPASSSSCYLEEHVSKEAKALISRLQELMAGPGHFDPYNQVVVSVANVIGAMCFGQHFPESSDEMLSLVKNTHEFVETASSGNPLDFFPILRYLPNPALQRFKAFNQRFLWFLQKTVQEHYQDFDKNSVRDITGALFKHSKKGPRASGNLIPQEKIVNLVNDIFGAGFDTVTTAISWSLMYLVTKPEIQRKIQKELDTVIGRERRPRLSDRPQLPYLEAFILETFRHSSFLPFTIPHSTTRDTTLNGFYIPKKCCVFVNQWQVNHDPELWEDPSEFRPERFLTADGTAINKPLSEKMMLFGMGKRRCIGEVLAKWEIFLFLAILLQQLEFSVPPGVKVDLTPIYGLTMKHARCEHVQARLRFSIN
% is scaled to controls: 0 for no effect and ±100 for the full control effect.

Row | Structure (SMILES) | activity, negative = inhibition | AC50
1 | CC(O)(CS(=O)(=O)Cc1ccccc1Cl)C(=O)Nc1cccc(C(F)(F)F)c1 (stereo not given) | -13.5% | –
2 | COc1cccc(-c2nc(Nc3ccncc3)c3ccccc3n2)c1 | – | 794 nM (active)
3 | CN(C)C(=O)CSC1c2ccccc2C(=O)N1c1ccccc1 (stereo not given) | – | 12600 nM (active)
4 | COc1ccccc1-c1cc(C(F)(F)F)nc(S(=O)(=O)CCCC(=O)NC(C)C)n1 | – | 2000 nM (active)
5 | OCCCNCc1ccccn1 | -20% [at 2.29 µM] | –
6 | CC(=O)[C@H]1CC[C@H]2[C@@H]3C=CC4=CC(=O)CC[C@@]4(C)[C@H]3CC[C@]12C | -8.55% [at 25.6 µM] | –
7 | COC(=O)c1ccc(NC(=O)c2ccccc2NS(=O)(=O)c2ccccc2)cc1 | -26.7% | –
8 | NS(=O)(=O)c1ccc(NCc2ccccc2OCc2ccccc2F)cc1 | – | 14100 nM (active)
9 | COC(=O)C/C=C\[C@@H](C)[C@@H](/C=N\OC[C@@H](O)COCc1ccco1)OC | -1.53% [at 11.4 µM] | –
10 | CN(C)c1ccc(-c2cncnc2N(C)Cc2ccco2)cc1 | – | 631 nM (active)
11 | O=C1[C@H]2[C@H]3[C@H](O)[C@H](O)C/C(=N/OCc4ccccc4)[C@H]3CC[C@@H]2C(=O)N1Cc1ccc2c(c1)OCO2 | -4.06% [at 11.4 µM] | –
12 | CC[C@@]1([N+](=O)[O-])C[C@H]2C=C[C@@H]1C2 | -12.9% [at 2.29 µM] | –
13 | CC1=CC(=O)C=CC1(C)C(Cl)(Cl)Cl (stereo not given) | -2.86% | –
14 | NCCSC[C@H](N)C(=O)O | -0.987% [at 11.4 µM] | –
15 | C[C@@H](c1ccccc1)N1C(=O)[C@H]2[C@@H]3[C@H](O)C=CC(=O)[C@H]3CC[C@H]2C1=O | -9.41% [at 11.4 µM] | –
16 | COc1cccc(-c2nc(NCCNC(C)=O)c3ccccc3n2)c1 | – | 2510 nM (active)
17 | C=CCNC(=S)Nc1ccc2nc(C)c(C)nc2c1 | – | 4470 nM (active)
18 | C[C@@]12CCC(=O)C=C1CC[C@H]1[C@@H]2[C@@H](O)C[C@]2(C)[C@@H]1CC[C@@]2(O)C(=O)CO | -23.6% [at 11.4 µM] | –
19 | N#Cc1cccc(-c2nccc(NCc3cccnc3)n2)c1 | – | 251 nM (active)
20 | COc1cccc([C@H](O)Cn2cc(-c3cccc(CON=C(C)C)c3)nn2)c1 | -3.64% [at 11.4 µM] | –
21 | CCCC[C@@H]1C[C@H]1C(NC(=O)c1ccco1)c1ccccc1 (stereo not given in full) | – | 2000 nM (active)
22 | NS(=O)(=O)c1cc(Cl)c(Cl)c(S(N)(=O)=O)c1 | -15.8% [at 25.6 µM] | –
23 | CCn1c(CC(=O)Nc2ccc(C)cc2)nnc1SCC(=O)NCCc1ccccc1 | 12.5% | –

Row | Structure (SMILES) | activity, negative = inhibition | AC50
24 | O=C(NC1(C(F)(F)F)C(=O)Nc2c1c(=O)[nH]c(=O)n2-c1ccc(F)cc1)c1cccnc1 (stereo not given) | 26.4% | –
25 | CCn1c(SCC(=O)N2CCOCC2)nc2oc3c(Cl)cc(Cl)cc3c(=O)c2c1=O | – | 12600 nM (active)
26 | O=C(Cc1ccc(Cl)cc1)N1CCN(C(=O)c2ccco2)CC1 | -13.2% | –
27 | CC(C)(C)N1C(=O)[C@H]2[C@@H]3[C@H](O)C=CC(=O)[C@H]3CC[C@H]2C1=O | -5.4% [at 11.4 µM] | –
28 | CCNc1ncc2nc(C)c(=O)n(C)c2n1 | – | 5010 nM (active)
29 | COc1ccc(-n2c(=O)c(-c3ccc(F)cc3)nc3cncnc32)cc1 | -21.4% | –
30 | Cc1noc(C)c1-c1cncnc1N1CCN(C)CC1 | -14.7% | –
31 | CC(C)NC(=O)c1ccccc1NC(=O)/C=C/c1ccc([N+](=O)[O-])cc1 | 10.2% | –
32 | c1ccc2c(c1)-c1nc3ccccc3cc1[C@H]2N1CCOCC1 | – | 1260 nM (active)
33 | CCOC(=O)c1ccc(NC(=O)C2(c3ccc(OC)cc3)CCOCC2)cc1 | -4.73% | –
34 | COc1ccc(C(=O)/C=C(/C)N(C)C)cc1 | – | 3550 nM (active)
35 | COc1ccccc1-c1nc(Nc2ccncc2)c2ccccc2n1 | – | 316 nM (active)
36 | COC(=O)[C@@]1(Cc2ccc(OC)cc2)[C@H]2c3cc(C(=O)N4CCCC4)n(CCn4cc([N+](=O)[O-])nc4C)c3C[C@H]2CN1C(=O)c1ccccc1 | 2.38% | –
37 | Cc1ccc(-c2nn(-c3ccccc3)cc2CSC(=N)N)cc1 | – | 12600 nM (active)
38 | COc1ccccc1NC(=O)c1nc[nH]c1C(=O)Nc1ccccc1OC | – | 200 nM (active)
39 | O=C(NCc1ccccc1)C(c1ccc(F)cc1)N(Cc1ccco1)C(=O)c1ccccn1 (stereo not given) | 4.4% | –
40 | N#Cc1cccc(-c2cncnc2NCc2cccnc2)c1 | – | 5010 nM (active)
41 | OC[C@@H]1O[C@@H](n2cnc3c(NC4CCCC4)ncnc32)[C@H](O)[C@H]1O | -4.01% | –
42 | COc1ccccc1OCCCCCc1c(C)n[nH]c1C | – | 1780 nM (active)
43 | O=[N+]([O-])c1ccc2nc(-c3ccccc3)n(OCc3ccc(Cl)cc3)c2c1 | – | 2240 nM (active)
44 | C/C(CCN1CCc2nc(-c3ccccc3)c(-c3ccccc3)cc2C1)=N\O[C@@H](C)c1cn([C@@H]2COC[C@@H]2O)nn1 | -3.92% [at 11.4 µM] | –
45 | CC/C=C\CC[C@H](O)C1=CCCCC1=O | -2.33% [at 11.4 µM] | –
46 | S=C(Nc1ccccc1)Nc1ccccc1C#Cc1ccccc1 | – | 501 nM (active)

Row | Structure (SMILES) | activity, negative = inhibition | AC50
47 | CC1CCN(c2cc(N3CCC(C)CC3)c([N+](=O)[O-])cc2/C=C(\C#N)c2nn(-c3ccccc3)c(N)c2C#N)CC1 | 3.3% | –
48 | COc1ccc(-c2nc3cnc(N4CCNCC4)nc3n(C3CC3)c2=O)cc1 | – | 6310 nM (active)
49 | C[N+](C)(C)c1nc(N)nc2c1ncn2[C@H]1O[C@@H](CO)[C@@H](O)[C@H]1O | -4.9% [at 2.29 µM] | –
50 | COc1ccc(NC(=O)NCc2cccn2C)c(OC)c1 | – | 15800 nM (active)
51 | CC(=O)Nc1sc2c(c1C(N)=O)CCCC2 | – | 3160 nM (active)
52 | Cc1cc(OCCNCCO)cc(C)c1Cl | – | 2000 nM (active)
53 | CCC(C)(C)c1ccc(Oc2cccc(C(=O)O)c2)cc1 | -13.7% [at 11.4 µM] | –
54 | Cc1noc(C)c1C(=O)N1CCC2(CCCN(Cc3ccc(C#N)cc3)C2)CC1 | -23.7% | –
55 | Cc1ccccc1-c1cncnc1Nc1ccccc1 | – | 15800 nM (active)
56 | Cc1ccccc1NC(=S)NN1CCN(C)CC1 | -4.46% | –
57 | O=C(Nc1cccc(F)c1)N1CCC2(CCNCC2)CC1 | 11.5% | –
58 | CC(C)NC[C@H](O)c1ccc2ccccc2c1 | – | 12600 nM (active)
59 | Cc1cc2cc(C)c3nnc(SCC(=O)NCc4ccc5c(c4)OCO5)n3c2cc1C | – | 20000 nM (active)
60 | CCCCN1CCC(COC(=O)c2cc(Cl)c(N)c3c2OCCO3)CC1 | – | 12600 nM (active)
61 | COc1ccc(OC)c(NC(=O)Cn2cccc2)c1 | – | 6310 nM (active)
62 | CCON=C1C(C)(C)C(C)(C)C(C)(C)C1(C)C | -12% [at 11.4 µM] | –
63 | Cc1c(Cl)cnc(NC(=O)COC(=O)CCS(=O)(=O)c2ccccc2)c1Cl | – | 11200 nM (active)
64 | CN(Cc1ccco1)c1ncncc1-c1ccc2c(c1)OCO2 | – | 200 nM (active)
65 | CCCC[C@@H]1C[C@H]1C(NC(=O)c1cccs1)c1ccccc1C(F)(F)F (stereo not given in full) | – | 6310 nM (active)
66 | Cc1nn(-c2ccc(F)cc2)c(C)c1NS(=O)(=O)c1ccc2ccccc2c1 | – | 15800 nM (active)
67 | CSCC[C@@H]1NC(=O)C/C=C\[C@@H](C)COC(=O)[C@H](C)COC1=O | -2.99% [at 11.4 µM] | –
68 | CCn1c(-c2ccoc2C)n[nH]c1=S | – | 22400 nM (active)
69 | COC(=O)N1CCC2(CCCN(C(=O)Nc3ccccc3)C2)CC1 | 3.75% | –

Row | Structure (SMILES) | activity, negative = inhibition | AC50
70 | CSc1nc(C2CC2)cc(-c2cccs2)c1C#N | – | 316 nM (active)
71 | C[C@H]1CN(CCO)CCN1c1ccccc1 | -18.4% [at 11.4 µM] | –
72 | CCC(C)(C)n1nnnc1C(c1ccc(C)cc1)N1CCC(C)CC1 (stereo not given) | -9.54% | –
73 | CC(=O)NS(=O)(=O)c1ccc(N)cc1 | 4.18% [at 25.6 µM] | –
74 | N#Cc1cccc(-c2ccc3ncnc(NC4CCNCC4)c3c2)c1 | – | 15800 nM (active)
75 | CCCN1C(=O)/C(=C/c2ccc(C)s2)SC1=Nc1ccc(OC)cc1 | – | 11200 nM (active)
76 | CC(C)c1ccc(/C=C2\C=C(c3ccc4ccccc4c3)OC2=O)cc1 | -24.7% [at 2.29 µM] | –
77 | Cc1noc(C)c1C(=O)N1CCC2(CCN(Cc3ccccc3)CC2)CC1 | -5.81% | –
78 | CC(Oc1ccc(-c2ccccc2)c(F)c1)c1ccn(S(=O)(=O)c2ccc(Cl)cc2)n1 (stereo not given) | -15.3% | –
79 | CCCC[C@H](CC)CN1CN(C[C@@H](CC)CCCC)CC(C)(N)C1 | -9.62% [at 25.6 µM] | –
80 | CC(C)C[C@@H](N)C(=O)Nc1ccc2ccccc2c1 | – | 1580 nM (active)
81 | COc1ccc2c(c1)C(=NN)c1cc(OC)ccc1-2 | – | 112 nM (active)
82 | CN(C)CC/C=C1\c2ccccc2CSc2ccccc21 | -6.68% [at 25.6 µM] | –
83 | C#CCSc1nnc(-c2cc3c(C(F)(F)F)nn(C)c3s2)n1C | – | 1120 nM (active)
84 | c1ccc2c(N3CCNCC3)nc(-c3ccc4c(c3)OCO4)nc2c1 | – | 12600 nM (active)
85 | c1ccc(-c2ccc3c(c2)c2c4n3CCN=C4CCC2)cc1 | – | 2820 nM (active)
86 | Cc1noc(C)c1C(=O)OCC(=O)NC(c1ccccc1)c1ccccc1 | -5.73% | –
87 | OCCSCc1ccccc1 | -13% [at 11.4 µM] | –
88 | O=C1OCCC1Sc1nnc(-c2ccc(O)cc2)o1 (stereo not given) | – | 2240 nM (active)
89 | NC(N)=Nc1ccc(-c2ccc(N=C(N)N)cc2)cc1 | -1.39% [at 11.4 µM] | –
90 | CCn1c(Cc2ccccc2)nnc1SCC(=O)NC(C)(C)C | -26.9% | –
